Experimental data as given in the OligoGym collection.

Biological target: DNTTIP1
Assay: pooled miR-30 sensor sort-seq; sequence = guide strand
Details: shRNA
Also: reference of the scale not given here.

Row | Sequence | sensor-assay potency score (higher = more potent)
1 | TTGATGTAGATTCTTCCTCTGG | -0.475
2 | TGAGTCACTACAAACTCGCTCA | -0.249
3 | TTTCAATTCCTCTAGCTTCAGA | -0.665
4 | TTTGGTTTCCATACCATGCCGG | -0.318
5 | TTTATCATTATGTTCCAAGGGT | 0.164
6 | TGAAACTTGTTGTCATCTGTGA | 0.435
7 | TTGGTTTCCATACCATGCCGGC | -0.684
8 | TATACTTTCTCATCTTCTCCAC | 0.0054
9 | TAGAACCACATGCTAGTCTGGG | -0.495
10 | TTCCTCTAGCTTCAGATCCAGG | -1.66
11 | TACTTGTTGAAGACAGTCTGGA | 0.302

Biological target: DOCK11
Assay: as above
Details: shRNA

Row | Sequence | sensor-assay potency score (higher = more potent)
12 | TTCTCTTCCAACAAGTATGTGG | -0.568
13 | TAAACTGTCGGTGTTGATCTGA | 0.463
14 | TTTAGCTGTCCTGTGCACCTTC | 0.773
15 | TTCAATATTGCTATCATCGTAG | 0.383
16 | TTGCTTTATGCAACCAGCCTTG | -0.849
17 | TTCTTGAACTAAACTGTCGGTG | -0.436
18 | TTTCTTGAACTAAACTGTCGGT | 0.142
19 | TTTTGTATGCATAACTTCCAGA | -0.169
20 | TTGATCTTCTTTAATTAGCCGC | -0.638
21 | TTGAACTAAACTGTCGGTGTTG | -0.114
22 | TTCACTATAATGGACATCCATC | -1.02
23 | TGATCTTAGATAACTATCCAAG | -1.04

Biological target: DOCK1
Assay: as above
Details: shRNA

Row | Sequence | sensor-assay potency score (higher = more potent)
24 | TATCATTTCGAACATCACCAGG | -1.26
25 | TTCACATCGTTGACGATCGTTG | -0.549
26 | TTCGACTTCATGATCCAGCTTG | 0.58
27 | TAACAGTCTCAAACCAGCGTGG | -0.364
28 | TTTCGTTCTCATACTGCTCGGC | 0.184
29 | TTTCACATCGTTGACGATCGTT | -0.0463
30 | TTAGAGTCCTGTGATGACCTGT | 0.59
31 | TAACACTTTGTACTGTTCGTCT | -0.198
32 | TTGTACTGTTCGTCTCCTCTGC | 0.121
33 | TACATCATCACTACACAGCTTC | 0.384
34 | TTTCGTAACGTGTAACCTCGGT | 0.0583
35 | TTAGACTTTTTTCGTAACGTGT | -0.535
36 | TTAACAGTCTCAAACCAGCGTG | -0.984
37 | TTACAATCTGCTCTGACACTGG | 0.172
38 | AACACTTTTGTCAACTTCGTGT | 0.131
39 | TTGTCTGTTAATATCTATGTTC | -0.583
